Experimental data taken from PubChem BioAssay.

How the values were obtained:
[1] = tested on: Human papillomavirus type 1a protein E7 (residues 44-93); assay: small molecules binding HPV E7 44-93 – biochemical, small-molecule microarray, residues 44-93, 635 nm fluorescence, primary screen (AID 1108); conditions: fluorescence 635 nm, higher = more signal;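 note: E7 fragment applied at 1 µg/mL in TBST for 1 h at 4 C; score combines spot fluorescence with its signal to noise ratio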
[2] = hepatitis C replication reporter changes, two-sided – Huh7 cells, luciferase reporter, HCV replication inhibitor project, primary screen (AID 1109); conditions: Huh7 HCV replicon luciferase reporter, 48 h; higher = more signal;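 note: huh7 hepatoma cells harbouring a luciferase neomycin HCV replicon reporter; luciferase luminescence as measure of HCV replicon replication; test concentration not given here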
[3] = target: Left-right determination factor 2 (Homo sapiens) (UniProt O00292); assay: small molecules binding LEFTY2 protein – biochemical, small-molecule microarray, 635 nm fluorescence scan, primary screen (AID 1110); conditions: higher = more signal
Left-right determination factor 2 (Homo sapiens), sequence (O00292 whole entry, looked up): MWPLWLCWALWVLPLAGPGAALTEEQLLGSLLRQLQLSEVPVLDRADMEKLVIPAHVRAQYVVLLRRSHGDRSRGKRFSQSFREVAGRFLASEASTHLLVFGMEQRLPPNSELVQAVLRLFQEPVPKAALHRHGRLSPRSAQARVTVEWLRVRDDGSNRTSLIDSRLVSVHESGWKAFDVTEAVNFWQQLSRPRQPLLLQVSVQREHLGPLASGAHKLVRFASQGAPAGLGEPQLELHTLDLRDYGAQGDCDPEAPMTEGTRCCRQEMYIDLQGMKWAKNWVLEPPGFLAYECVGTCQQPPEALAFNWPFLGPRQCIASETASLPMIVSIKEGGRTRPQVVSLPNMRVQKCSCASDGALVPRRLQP

[4] = target: Calmodulin-1 (Homo sapiens) (UniProt P0DP23); assay: small molecules binding calmodulin-1 with EGTA – biochemical, small-molecule microarray, Cy5-labelled CALM1, profiling panel (AID 1111); conditions: Cy5-CALM1 binding fluorescence, higher = more signal;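 note: labelled calmodulin applied in Tris saline Tween buffer holding calcium plus EGTA and DTT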
[5] = target: Calmodulin-1 (Homo sapiens) (UniProt P0DP23); assay: small molecules binding Ca-loaded calmodulin-1 – biochemical, small-molecule microarray, Cy5-labelled CALM1, plus calcium, artefact control for SMM control-protein annotation, profiling panel (AID 1112); conditions: Cy5-CALM1 binding fluorescence, higher = more signal;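 note: score merges spot fluorescence with signal to noise from triplicate slides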
[6] = probe aWnt5a binding to arrayed compounds – biochemical, biotinylated probe, 635/667 nm fluorescence, primary screen (AID 1113); conditions: small-molecule microarray, higher = more signal;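 note: score merges 667 nm fluorescence intensity with signal-to-noise per printed feature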
[7] = probe aShh binding to arrayed compounds – biochemical, biotinylated probe, 635/667 nm fluorescence, primary screen (AID 1114); conditions: small-molecule microarray, higher = more signal;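 note: probe is biotin-labelled aShh protein from a stem cell growth factor screen; measures binding of labelled protein to compounds printed on the slide; score merges feature fluorescence at 667 nm with signal-to-noise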
[8] = probe aNog binding to arrayed compounds – biochemical, biotinylated probe, 635/667 nm fluorescence, primary screen (AID 1115); conditions: small-molecule microarray, higher = more signal;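 note: probe is biotinylated aNog protein used at 0.15 µg/mL for 1 h at 4 C; z-score combines 667 nm fluorescence of each spot with its signal to noise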
[9] = target: Torsin-1A-interacting protein 1 (Homo sapiens) (UniProt Q5JTV8); assay: compound microarray binding of lysate hLAP1 – cell lysate, small-molecule microarray, COS7 lysate, 635/667 nm fluorescence, primary screen (AID 1116); conditions: 635 nm fluorescence, higher = more signal
Torsin-1A-interacting protein 1 (Homo sapiens), sequence (Q5JTV8 whole entry, looked up): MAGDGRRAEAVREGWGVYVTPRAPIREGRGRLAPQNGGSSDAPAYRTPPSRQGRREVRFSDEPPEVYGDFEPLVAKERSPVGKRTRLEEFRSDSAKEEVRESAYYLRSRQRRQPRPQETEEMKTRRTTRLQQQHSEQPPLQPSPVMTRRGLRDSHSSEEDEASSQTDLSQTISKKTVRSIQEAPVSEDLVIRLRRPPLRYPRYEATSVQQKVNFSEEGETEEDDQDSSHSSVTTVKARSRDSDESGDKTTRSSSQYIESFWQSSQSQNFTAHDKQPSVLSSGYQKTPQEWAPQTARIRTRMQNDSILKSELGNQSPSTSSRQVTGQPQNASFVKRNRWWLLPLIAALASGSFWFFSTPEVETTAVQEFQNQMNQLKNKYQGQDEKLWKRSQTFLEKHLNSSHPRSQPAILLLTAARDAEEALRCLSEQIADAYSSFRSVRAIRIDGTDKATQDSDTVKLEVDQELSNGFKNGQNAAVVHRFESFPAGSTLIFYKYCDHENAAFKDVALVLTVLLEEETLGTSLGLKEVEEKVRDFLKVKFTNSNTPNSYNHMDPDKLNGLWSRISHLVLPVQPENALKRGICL

[10] = target: Alpha-bungarotoxin (Bungarus multicinctus) (UniProt P60615); assay: compounds binding labelled alpha-BTX control protein – biochemical, small-molecule microarray, Alexa647 label, 635/667 nm fluorescence, artefact control for SMM control protein annotation, profiling panel (AID 1117); conditions: alpha-BTX-A647 binding fluorescence, higher = more signal
Alpha-bungarotoxin (Bungarus multicinctus), sequence (P60615 whole entry, looked up): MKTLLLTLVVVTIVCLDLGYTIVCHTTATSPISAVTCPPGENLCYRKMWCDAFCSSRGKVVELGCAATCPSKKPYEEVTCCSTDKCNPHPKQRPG

| Compound | composite z-score [1] | z-score [2] | composite z-score [3] | composite z-score [4] | composite z-score [5] | composite z-score [6] | composite z-score [7] | composite z-score [8] | composite z-score [9] | composite z-score [10] |
| --- | --- | --- | --- | --- | --- | --- | --- | --- | --- | --- |
| [N-]=[N+]=NCc1ccccc1[C@@H]1OC(c2ccc(OCCCO)cc2)=N[C@]1(CCS(=O)(=O)c1ccccc1)C(=O)N1CCCCC1 | 1.48 | -1.87 | 0.334 | 1.79 | 0.415 | 0.0873 | 0.333 | -0.316 | 1.04 | 1.34 |
| O=C1O[C@@H](c2ccccc2)[C@@H](c2ccccc2)N2[C@@H](c3ccc(OCCO)cc3)[C@]3(C(=O)Nc4ccc(C#CC5=CCCCC5)cc43)[C@@H](C(=O)N3CCCCCCC3)[C@H]12 | 1.45 | -1.58 | 1.59 | 2.33 | 1.14 | 1.21 | 2.92 | 3.02 | 4.33 | 2.54 |
| O=C(CS)NCCCCCNC(=O)[C@H]1C[C@H]2C(=O)NCC(=O)N2[C@H]1c1cccc(OCCO)c1 | -1.02 | 1.34 | -0.356 | -0.213 | 0.787 | -0.152 | 0.294 | -0.311 | -0.631 | 0.854 |
| C#CCN1[C@@H](Cc2ccc(O)cc2)C(=O)O[C@H](Cc2ccccc2)[C@@H]1/C=C/C1CC1 | -0.513 | -3.22 | 0.207 | -0.458 | -0.587 | -0.18 | 0.163 | -0.113 | -0.188 | 0.0577 |
| C=CCNC(=O)[C@H]1[C@@H]2C(=O)O[C@@H](c3ccccc3)[C@@H](c3ccccc3)N2[C@@H](c2ccc(OCCO)cc2)[C@]12C(=O)Nc1ccc(C#CCC(C(=O)OC)C(=O)OC)cc12 | 0.694 | -2.22 | 1.37 | 0.832 | 0.478 | 0.0805 | -0.254 | -0.126 | 0.357 | 1.34 |
| C=C[C@H](C)[C@@H](OC(=O)Nc1ccc(SC)cc1)c1ccc(O)c2ccccc12 | 1.41 | -0.751 | 1.23 | 0.988 | -0.0069 | -0.101 | -0.0553 | -0.343 | 0.575 | 0.893 |
| COC(=O)c1c(CC[C@@H](CO)NC(=O)NCCc2c[nH]c3ccccc23)oc(C(=O)Cc2ccccc2)c1C(=O)OC | 0.465 | -1.16 | 0.353 | -0.103 | -0.46 | 0.0657 | -0.0011 | -0.33 | 0.385 | -0.172 |
| CO[C@H]1O[C@H](CO)[C@@H](OC(=O)Nc2ccc(Br)cc2)[C@@H]2OC(=O)[C@H](Cc3cccc(Br)c3)C/C=C/C[C@@H](Cc3cccc(Br)c3)C(=O)O[C@@H]12 | -0.852 | -3.26 | -0.402 | 0.404 | 0.609 | -0.12 | -0.221 | -0.1 | -0.284 | 0.386 |
| CCOC(=O)C1=CCC(c2ccc(F)cc2)N(S(=O)(=O)c2ccc(C)cc2)C1 (stereo not given) | 0.683 | -1.81 | 0.105 | 0.0017 | 0.0535 | -0.184 | -0.167 | -0.494 | 0.612 | 0.25 |
| COCCOC(=O)N1C(=O)[C@@]2(c3cc(C#CCCO)ccc31)[C@H](c1ccc(OCCO)cc1)N1[C@H](c3ccccc3)[C@H](c3ccccc3)OC(=O)[C@H]1[C@@H]2C(N)=O | 1.44 | -1.13 | 0.606 | 0.852 | 0.278 | 0.0136 | 0.171 | 0.226 | 0.918 | 0.338 |
| CCCCCCc1nc(-c2ccc(-c3ccc(Cl)c(Cl)c3)o2)cc2c1[Si](C(C)C)(C(C)C)O[C@H]2c1ccccc1 | -0.545 | -0.674 | -0.0324 | -0.365 | 0.077 | -0.264 | 0.0723 | -0.141 | -0.741 | 0.622 |
| COc1ccc(NC(=O)O[C@H]2[C@H](OC(=O)c3cc4ccccc4[nH]3)[C@@H](OC(=O)c3cc4ccccc4[nH]3)[C@@H](OC)O[C@@H]2CO)cc1 | -0.548 | -1.98 | 0.046 | 0.467 | -0.206 | -0.0512 | 0.0121 | -0.0612 | 1.04 | 0.243 |
| O=C1N(CCS(=O)(=O)c2ccccc2)c2ccccc2[C@@H]2OC(c3ccc(OCCCO)cc3)=N[C@]12Cc1ccccc1 | 1.34 | -1.94 | 0.248 | 0.835 | -0.387 | -0.124 | -0.24 | -0.12 | 0.309 | 1.32 |
| COc1ccc([C@H]2C[C@H]3C(I)=C[C@@H]2C(=O)[C@]32CO2)cc1 | -1.2 | -3.32 | 0.178 | -0.978 | -1.53 | -0.222 | -0.407 | -0.1 | 0.498 | 0.957 |
| [N-]=[N+]=Nc1ccccc1C[C@]1(C(=O)NCc2ccccc2)N=C(c2ccc(OCCCO)cc2)O[C@H]1c1ccccc1N=[N+]=[N-] | 1.42 | -2.34 | -0.366 | 1.99 | 0.177 | 0.164 | 0.149 | -0.237 | 1.02 | 1.48 |
| COc1ccc([C@H]2C[C@H]3C(Br)=C[C@@]2(CO)C(=O)[C@]32CO2)cc1 | -0.368 | -2.02 | 0.122 | -0.282 | -0.38 | 0.0286 | -0.262 | -0.0827 | 0.291 | 0.0471 |
| O=C1NC(=O)C2C1C=CC(C(O)c1ccc(I)cc1)N2Nc1ccccn1 (stereo not given) | -0.409 | -0.533 | 0.379 | 0.532 | 0.267 | 0.0136 | 0.282 | 0.0403 | -0.593 | 0.636 |
